Where “and” joins values, the source holds several entries; their conditions need not be identical. Equal values may be shown once. Compounds without any hit were thinned out: in the full panel of roughly 83,000, 20% have a hit.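 Interpretation: 100, growth as untreated; towards 0, rising growth inhibition; 0, no net growth; 0 to -100, cell death. Compounds scoring below 10 were considered active.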 Calls of active or inactive are those of the source.

For the assay, the system named is LOX IMVI melanoma. Put plainly: NCI-60 one-dose screen, 48 h (100 = growth as untreated, 0 = no growth, -100 = all killed). To be noted: 10 µM unless noted. As to the method: Growth inhibition of the LOX IMVI human tumor cell line is measured as a screen for anti-cancer activity. Cells are grown in 96 well plates and exposed to the test compound for 48 hours. Compounds are tested at a single concentration, which is 10^-5 M for most compounds. The reported endpoint is percent growth (GI% or GIPRCNT), where numbers from 0 - 100% represent growth inhibition, and numbers from -100% - 0 represent cell death. For example, a value of 40 represents 60% growth inhibition. A value of 0 means no net growth occurred over the course of the experiment. A value of -40 indicates 40% of cells at the beginning of the experiment died by the end of the experiment. A value of -100 means all cells are dead at the end of the experiment.
NCI-60 Human Tumor Cell Lines Screen was performed using the standard one-dose NCI protocol, which is described in more detail at https://dtp.cancer.gov/discovery_development/nci-60/default.htm.
Compounds with GIPRCNT values below 10 were considered active. Activity score was based on GIPRCNT using the following formula: […]
Score is 0 for GIPRCNT values of 100 or above, 50 for GIPRCNT values of 0, and 100 for GIPRCNT values of -100.
Regarding `NC(=O)c1c(Br)c(Br)c(Br)c(Br)c1C(=O)O` (tested in a mixture with another compound), the growth was 31.8% (inactive) and 101% (inactive).
Regarding `C/C(=N/OC(=O)N(C)C)c1ccc(Cl)c(Cl)c1`, the growth is 99.2% (inactive).
Take `CC[CH2][Sn]([Cl])([Cl])[CH2]CC.Oc1ccccc1C=NCCN=Cc1ccccc1O`: the growth is 17.4% (inactive) and -11.1% (active).
`CC(=O)C(N)Cc1ccccc1` (stereo not given): the growth was 95.1% (inactive).
Take `O=S1(=O)OCCO1`: the growth is 92.3% (inactive).
The result for `C[N+]1(C)CCCC1c1cccnc1` (stereo not given) reads 100% (inactive).
Regarding `NC(N)=NC(N)=Nc1ccc(Cl)cc1`, the growth is 110% (inactive).
Turning to `C[C@]12CC[C@H]3[C@@H](CC=C4c5nc(N)sc5CC[C@@]43C)[C@@H]1CC[C@@H]2O`, the growth is 104% (inactive).
Take `COC(=O)C1=CO[C@@H](C)[C@@H]2CN3CCc4c([nH]c5cc(OC)ccc45)[C@@H]3C[C@H]12`: the growth was 94.6% (inactive).
Regarding `C/C(=C\c1ccn(-c2ccc(N)cc2F)n1)[C@@H]1C[C@@H]2O[C@]2(C)CCC[C@H](C)[C@H](O)[C@@H](C)C(=O)C(C)(C)[C@@H](O)CC(=O)O1`, the growth is 27.3% (inactive).
As for `CCCCn1c(=O)c(C(=O)NCc2ccccc2Cl)c(O)c2ccccc21`, the growth was 55.4% (inactive).
On to `O=C(O)c1ccc(=O)[nH]c1`, for which the growth is 103% (inactive) and 93.4% (inactive).
In the case of `CC(Oc1ccc(-c2ccccc2)cc1)C(=O)O` (stereo not given), the growth was 104% (inactive).
Take `C[C@@]12CCCc3coc(c31)C(=O)c1cc3c(cc12)C(=O)C1=C(NCCS1(=O)=O)C3=O`: the growth is -42.7% (active).
For `N#Cc1ccc(Cl)cc1`, the growth was 106% (inactive).
As to `ClCc1ccc(Cl)c(Cl)c1`, the growth is 104% (inactive).
Under `C[C@]12C[C@H](c3ccoc3)OC(=O)[C@H]1CC[C@@]1(C)[C@@H]2[C@H]2C=C[C@]1(O)C(=O)O2` stands 106% (inactive); under `O=[N+]([O-])c1ccc(OCc2ccc(S(=O)(=O)F)c(Cl)c2)c(Cl)c1`, 93% (inactive).
Regarding `C=CC[PH+](c1ccccc1)c1ccccc1.C=CC[PH+](c1ccccc1)c1ccccc1.[Pt+2].[S-]c1ncccn1.[S-]c1ncccn1`, the growth was -68.3% (active).
As for `O=P1(N(CCCl)CCCl)NCCCO1` (stereo not given), the growth was 104% (inactive).
For `COc1ccc2c(c1)C1(C)CCN(C)CC(C1)C2O` (stereo not given), the growth was 98.4% (inactive).
`N#CCCc1ccccc1`: the growth is 102% (inactive).
Turning to `O=[N+]([O-])c1ccc(P(=O)(O)O)cc1`, the growth was 93.2% (inactive).
For `CCC(=O)C(CC(C)N1CCCCCC1)(c1ccccc1)c1ccccc1` (stereo not given), the growth was 103% (inactive).
Under `O=S(OO)c1cc(Cl)c(O)c(Cl)c1` (stereo not given) stands 96.4% (inactive).
On to `C(=NC1CCCCC1)=NC1CCCCC1`, for which the growth was 109% (inactive).
As for `O=C1NC(=O)C(=C/C=C/c2ccccc2)C(=O)N1`, the growth is -64.4% (active).
As for `C[C@]12CCC3[C@@H](C[C@@H]4SC(Nc5ccccc5)=N[C@@]45CC(=O)CC[C@]35C)[C@@H]1CCC2=O` (stereo not given in full), the growth is -58.1% (active).
`Cn1cc(-c2csc(-c3cn(CCCCN4CCOCC4)c4ccc(F)cc34)n2)c2cccnc21`: the growth was 67.6% (inactive).
On to `CC[C@H](C)[C@H](NC(=O)c1ncccn1)C(=O)N(C)[C@H](C[C@@H](OC(C)=O)c1nc(C(=O)N[C@@H](Cc2ccccc2)C[C@H](C)C(=O)OC)cs1)C(C)C`, for which the growth is 21.4% (inactive).
Regarding `Oc1ccccc1C=NCCN=Cc1ccccc1O`, the growth was 95.6% (inactive).
Consider `C=CCOC(=O)C(Br)CC` (stereo not given), for which the growth was 95.8% (inactive).
Take `CC1=C2[C@H]3OC(=O)[C@@H](C)[C@@H]3CC[C@@]2(C)C=CC1=O`: the growth was 99.1% (inactive).
The result for `CC[C@H](C)[C@H](NC(=O)CN(C)C)C(=O)N(C)[C@H](C[C@@H](OC(C)=O)c1nc(C(=O)NC23C4C5C2C2C3C4C52C(=O)OC)cs1)C(C)C` (stereo not given in full) reads 15.3% (inactive); that for `CN(C)[C@@H]1C(=O)C(C(N)=O)=C(O)[C@@]2(O)C(=O)C3=C(O)c4c(O)ccc(Cl)c4[C@@](C)(O)[C@H]3C[C@@H]12`, 86% (inactive) and 95.6% (inactive).
The result for `O=C(O)C(F)F` reads 99% (inactive); that for `Cc1cc[c-]cc1.Fc1c[c-]c(-c2ccccn2)c(F)c1.N#CCC[PH+](CCC#N)c1ccccc1.[Pt+2]`, -2.55% (active); that for `O=C1C=C(N2CC2)c2ccccc2C1=O`, 39% (inactive).
Turning to `O=[N+]([O-])c1cc(Cl)c(Cl)cc1Cl`, the growth was 96.5% (inactive) and 98.4% (inactive).
As for `CCOP(=O)(OCC)C(=O)N(CC)CC`, the growth was 104% (inactive).
